Results published in PubChem BioAssay (Tox21).
Inconclusive results are not listed. A call without a number means that no potency is given here. Values without a mark were called inactive. Calls of active or inactive are those of the source. The call rests on the fitted dose curve.

Assay: p53 small molecule agonists, cell-based qHTS assay with human liver microsomes: qHTS cell viability counter screen (AID 1963579); further: nearly all actives have a fitted effect of over 45% in size
Settings: p53RE-bla HCT-116 viability, ATP luminescence, 16 h, HLM; series mostly up to 66 µM
Description: National Center for Advancing Translational Sciences [NCATS]
Division of Preclinical Innovation [DPI]
U.S. Environmental Protection Agency [EPA]
National Institutes of Environmental Health Sciences [NIEHS]
National Toxicology Program [NTP]
U.S. Food and Drug Administration [FDA]
p53, a tumor suppressor protein, is activated following cellular insult, including DNA damage and other cellular stresses. The activation of p53 regulates cell fate by inducing DNA repair, cell cycle arrest, apoptosis, or cellular senescence. The activation of p53, therefore, is a good indicator of DNA damage and other cellular stresses. […] The activation of the reporter gene under culture conditions can be detected by fluorescence intensity. This cell line was used to screen the Tox21 10K compound library in the condition of presence of human liver microsomes and to identify agonists that activate the p53 signaling pathway after in vitro metabolic activation (Ooka et al., Archive of Toxicology 96:1975-1987, 2022).
Tox21 Assay Protocol Summary:
The p53RE-bla cells were dispensed at 4,000cells/3ul/well in 1536-well black-clear bottom plates. After the assay plates were incubated at 37 C, 5% CO2 incubator for 5 hours, 23 nL of compounds dissolved in DMSO, positive controls or DMSO only was transferred to the assay plate. Following compound addition, 3 uL of human liver microsomes (XenoTech, Kansas City, KS) at final concentration of 0.5 mg/mL and 1uL of B-Nicotinamide adenine dinucleotide 2'-phosphate (NADPH) at final concentration of 0.5 mg/mL were transferred to the assay plate. The plates were incubated at 37 C for 16 hours. 1 uL of LiveBLAzer detection mixture was added to each well and the plates were incubated at room temperature in the dark for 2 h. Fluorescence intensity at 460 and 530 nm emission and 405 nm excitation were measured by an Envision plate reader. For cell viability readout that measures cytotoxicity, 4 ul/well of CellTiter-Glo reagent was added into the assay plates using a Flying Reagent Dispenser. After 30 min incubation at room temperature, the luminescence intensity in the plates was measured using a ViewLux plate reader.
Potency means the concentration at half of the fitted maximal effect.

Structure (SMILES)	Potency	activity change, negative = cytotoxicity
Cc1cc(O)c(Cl)c(C)c1Cl	inactive	
CC[N+](CC)(CC)CCOc1ccc(/C=C/c2ccccc2)cc1	inactive	
CC(=O)Nc1ccc(/C=N/NC(N)=S)cc1	inactive	
COc1cccc2sc(N)nc12	inactive	
CC(C)(C)OC(=O)c1ccc(O)cc1	inactive	
Cc1[nH]c(C)c(Cl)c(=O)c1Cl		-0.426% [at 13.5 µM]
CC(C)=CCNc1ncnc2c1ncn2[C@@H]1O[C@H](CO)[C@@H](O)[C@H]1O	inactive	
CO/N=C1\CN(c2nc3c(cc2F)c(=O)c(C(=O)O)cn3C2CC2)CC1CN (stereo not given)	inactive	
Cn1cnc2c(=O)[nH]c(N)nc21	inactive	
C[C@@H]1C[C@H]2[C@@H]3C[C@H](F)C4=CC(=O)C(Cl)=C[C@]4(C)[C@@]3(F)[C@@H](O)C[C@]2(C)[C@@]1(O)C(=O)CO	inactive	
Nc1ccn([C@H]2CS[C@@H](CO)O2)c(=O)n1	inactive	
Cc1ccc(O)c2ncccc12	inactive	
CCOC(=O)C1=NN(c2ccccc2)C(=O)C1	inactive	
CC(O)CC(C)O (stereo not given)	inactive	
C=C1CC[C@H]2C[C@@H]1C2(C)C	inactive	
CO[Si](C)(OC)OC	inactive	
CC(=O)OCC1=C(C(=O)O)N2C(=O)[C@@H](NC(=O)CSc3ccncc3)[C@H]2SC1	inactive	
COc1ccc(OC(F)(F)F)cc1CN[C@H]1CCCN[C@H]1c1ccccc1	inactive	
Oc1cc(Cl)cc(Cl)c1Cl	29.6 µM (active)	
CC(C)(C)C(O)/C=C/c1ccc2c(c1)OCO2 (stereo not given)	inactive	

Structure (SMILES)	Potency	activity change, negative = cytotoxicity
C1CCC2(CCCCO2)OC1	inactive	
COc1ccc2cc(CCC(C)=O)ccc2c1	inactive	
COc1cc([C@@H]2c3cc4c(cc3[C@@H](O[C@@H]3O[C@@H]5CO[C@@H](C)O[C@H]5[C@H](O)[C@H]3O)[C@H]3COC(=O)[C@H]23)OCO4)cc(OC)c1O	inactive	
CCCCC/C=C\C/C=C\CCCCCCCC(=O)NC(C)c1ccccc1 (stereo not given)	inactive	
C1CCOC1	inactive	
CCCCCCOC(=O)c1ccccc1	inactive	
Cc1cc2c(C(C)C)c(O)c(O)c(C=O)c2c(O)c1-c1c(C)cc2c(C(C)C)c(O)c(O)c(C=O)c2c1O	17.8 µM (active)	
CCCCCCCCCCCCCC[P+](CCCC)(CCCC)CCCC (tested in a mixture with another compound)	inactive	
CO[C@@]12[C@H](COC(N)=O)C3=C(C(=O)C(C)=C(N)C3=O)N1C[C@@H]1N[C@@H]12	inactive	
CC1(C)C(=O)N(Cl)C(=O)N1Br	inactive	
CC/C=C\CCOC(C)OCC (stereo not given)	inactive	
COC=O		-1.32% [at 5.99 µM]
Nc1ccn(C2CO[C@H](CO)O2)c(=O)n1 (stereo not given in full)	inactive	
Cc1ncc([N+](=O)[O-])n1CC(O)CCl (stereo not given)	inactive	
CN(C)CC/C=C1\c2ccccc2COc2ccccc21	inactive	
CC(C)COC(=O)C(C)C	inactive	
CC(C)(C)c1ccc(C(=O)CCCN2CCC(OC(c3ccccc3)c3ccccc3)CC2)cc1	inactive	
CCCC(CC)c1ccccc1 (stereo not given)	inactive	
COc1cc(C)cc(O)c1	inactive	
CCN(Cc1ccncc1)C(=O)C(CO)c1ccccc1 (stereo not given)	inactive	
